Molecules are shown by their SMILES. Values joined by “and” are separate entries in the source; they are usually repeats but may differ in a detail not shown here. Equal entries are not always repeated. Inconclusive results are not listed. Where a structure was tested more than once in an assay, its records may differ in their call. Active and inactive are the calls of the source. Unless noted, the call rests on the fitted dose curve; in most records, active means well fitted curve in the direction sought with a large enough effect; inconclusive means small, poorly fitted or top-dose-only effect, or another doubt; inactive means no such curve, though single readings can be large; an effect the other way counts as inactive or inconclusive.

The values below come from PubChem BioAssay (NCATS).

Assay [1] is described as follows: Confirmatory qHTS for VERO E6 Cytotoxicity Assay: Counterscreen for SARS-CoV-2 CPE Assay (AID 1508605; calls by dose curve; further: nearly all actives have a fitted effect of over 60% in size; further: potency means the concentration at half of the fitted maximal effect). (In general: qHTS replaces the single test concentration by a dilution series.)
The nature of assay [2]: Cytotoxicity counterscreen for inhibitors of SARS-CoV-2 cell entry (AID 1645845; calls by dose curve; further: nearly all actives have a fitted effect of over 50% in size; further: potency means the concentration at half of the fitted maximal effect). The settings on record: outcome: dose series up to 57.1 µM unless noted. The method, boiled down: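 ATP-content luminescence (ATPLite 1step, 15 min RT) read after 48 h compound exposure of Expi293F cells stably expressing human ACE2; normalized to cells-only wells and media-only wells.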
In general terms: Counterscreens check selectivity or assay interference.

Assay [3] deals with Guanine nucleotide-binding protein G(i) subunit alpha-1 (Homo sapiens) (UniProt P63096). Kind of assay: qHTS Assay for Inhibitors of RGS12 GoLoco Motif Activity (Green Fluorophore) (AID 879).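 Further: 0% = labeled peptide with Gαi1 and full inhibition = labeled peptide alone without protein; negative values mean loss of peptide binding seen as reduced polarization.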 In a few lines: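 A drop in FITC polarization marked displacement of the FITC-tagged RGS12 GoLoco peptide (10 nM) from Gαi1 (50 nM). Compounds were incubated 10 min at room temperature in Tris pH 7.5 buffer containing 150 mM NaCl, 0.1 mM GDP and 0.05% NP40; unlabeled peptide titration served as control.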
Chain of Guanine nucleotide-binding protein G(i) subunit alpha-1 (Homo sapiens) (P63096 whole entry, looked up): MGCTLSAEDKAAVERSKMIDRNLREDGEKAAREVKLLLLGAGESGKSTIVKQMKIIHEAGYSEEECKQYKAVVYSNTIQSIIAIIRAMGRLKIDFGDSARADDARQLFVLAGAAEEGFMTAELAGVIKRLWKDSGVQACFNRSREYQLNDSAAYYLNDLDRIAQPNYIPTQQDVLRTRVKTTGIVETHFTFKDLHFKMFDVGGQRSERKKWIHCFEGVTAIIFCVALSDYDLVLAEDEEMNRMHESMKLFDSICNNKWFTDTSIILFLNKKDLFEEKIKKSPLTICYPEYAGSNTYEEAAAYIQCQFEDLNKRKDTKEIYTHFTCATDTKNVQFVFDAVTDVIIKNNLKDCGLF

Assay [4] addresses Pyruvate kinase (Leishmania mexicana) (UniProt Q27686). Kind of assay: qHTS Validation Assay for Inhibitors of Leishmania Mexicana Pyruvate Kinase (AID 945).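 Further: 0% = DMSO only neutral control wells.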 The method, boiled down:
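Compounds are tested as eight-point concentration series. Reactions contain 0.2 nM LmPYK E451W, 0.5 mM PEP, 0.1 mM ADP, 7 mM MgCl2 and 50 mM KCl at pH 7.2, run 1 h at room temperature, then read by PKLight luminescence.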

The target of assay [5] is Alpha-galactosidase (Coffea arabica) (UniProt Q42656). Kind of assay: Counterscreen for Glucocerebrosidase Inhibitors: qHTS Assay for Coffee Bean alpha-Galactosidase at pH 4.5 (AID 957).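 Further: plate controls were enzyme alone for no effect and no enzyme for full effect.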 The method, boiled down:
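Fluorogenic qHTS at pH 4.5 (citrate buffer with Tween-20): 2 nM enzyme, 80 uM 4-MU-alpha-galactoside substrate, compound titrated 0.7 nM to 77 uM, 20 min room temperature. Glycine/NaOH stop; 4-MU read Ex 365/Em 440; Hill-equation AC50 against no-enzyme and enzyme controls.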

Assay [6] deals with Alpha-galactosidase A (Homo sapiens) (UniProt P06280). Kind of assay: Counterscreen for Glucocerebrosidase Inhibitors: qHTS Assay for Human alpha-Galactosidase at pH 4.5 (AID 992). Further: 0% is about no effect. The method, boiled down:
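Each compound is preincubated briefly with 2 nM enzyme before substrate addition (80 uM); plates then sit 20 min at ambient temperature, are quenched with 1M NaOH/1M glycine, and read fluorometrically.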

In assay [7] the target is alpha-glucosidase (Oryza sativa, rice) (UniProt Q653V4). Kind of assay: Counterscreen for Glucocerebrosidase Inhibitors: qHTS Assay for Rice alpha-Glucosidase at pH 5.0 (AID 997).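 Further: 0% = full activity with enzyme and -100% = basal without enzyme.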 The method, boiled down: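 Endpoint fluorogenic assay at pH 5.0: compounds (0.7 nM to 77 uM) titrated against 4 nM rice enzyme and 400 uM 4-MU-alpha-glucoside for 20 min at room temperature; NaOH/glycine stop, read ex 365/em 440 nm, Hill-fitted AC50.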

In assay [8] the target is Alpha-galactosidase (Coffea arabica) (UniProt Q42656). Kind of assay: Counterscreen for Glucocerebrosidase Inhibitors: qHTS Assay for Coffee Bean alpha-Galactosidase at pH 5.9 (AID 998).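 Further: plate controls were uninhibited enzyme for no effect and no-enzyme basal signal for full effect.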 In a few lines:
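Fluorogenic 4-MU substrate hydrolysis, 80 uM substrate and 2 nM coffee bean alpha-galactosidase, pH 5.9 citrate buffer, 20 min at room temperature, then NaOH/glycine stop. Titration 0.7 nM–77 uM, normalized to no-enzyme and enzyme controls, AC50 via Hill equation.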

Assay [9] is described as follows: Counterscreen for APE1 Inhibitors: Fluorescent Dye Displacement Validation Assay (AID 1707).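 Further: plate controls were ThO with dsDNA and no compound for no effect and ThO without dsDNA for full effect.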 In a few lines:
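Loss of Thiazole Orange fluorescence marks promiscuous DNA binders. The dye (250 nM) is mixed with 50 nM abasic-site dsDNA in pH7.5 Tris buffer containing MgCl2, then compounds are added and emission is read once.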

Assay [10] concerns the target Endonuclease 4 (Escherichia coli (strain K12)) (UniProt P0A6C1). Kind of assay: Counterscreen for APE1 Inhibitors: qHTS Validation Assay for Inhibitors of Endonuclease IV (AID 1708). Further: on the % scale 0 is the no-effect control and ±100 the full control effect. In a few lines: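 Incision of a double-stranded 50 nM TAMRA/BHQ-2 abasic substrate was followed kinetically (525/598 nm, reads every 60 s) after 15 min enzyme–compound preincubation with 2 nM EndoIV in pH 7.5 Tris buffer with MgCl2, DTT and Tween-20; concentration-response format.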

The nature of assay [11]: Validation screen for small molecules that induce DNA re-replication in SW480 colon adenocarcinoma cells (AID 504364). Further: 0% is about no effect. In a few lines: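 Image-based DNA content read-out: Hoechst stain 40 min, total nuclear fluorescence intensity (ex 405 nm, em 500-530 nm) after 48 h compound exposure of 250 SW480 cells/well at 37 C, 5% CO2, versus DMSO vehicle.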
Assay [12] can be described thus: Validation screen for inhibitors of Lassa infection (AID 463096; calls by dose curve; further: on the % scale 0 is the no-effect control and ±100 the full control effect).
In assay [13] the target is Voltage-gated inwardly rectifying potassium channel KCNH2 (Homo sapiens) (UniProt Q12809). Kind of assay: qHTS Assay for Small Molecule Inhibitors of the Human hERG Channel Activity (AID 588834).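 Further: lower thallium flux fluorescence means stronger hERG block; nearly all actives have a fitted effect of over 50% in size.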 Further: potency means the concentration at half of the fitted maximal effect.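 On activity change, negative = inhibition: U2OS cells transduced with hERG by BacMam; top concentration of the series differs between compounds; on the % scale 0 is the no-effect control and ±100 the full control effect.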 The method, boiled down: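 Cells were infected with hERG-BacMam virus for 4 hrs at room temperature, grown overnight, then seeded at 2000/well. After dye loading and roughly 10 min compound treatment, thallium influx was triggered and fluorescence recorded.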

Assay [14] deals with Cytochrome P450 2C19 (Homo sapiens) (UniProt P33261). Kind of assay: qHTS Assay for Inhibitors and Substrates of Cytochrome P450 2C19 (AID 899). Further: nearly all actives have a fitted effect of over 60% in size. Further: potency means the concentration at half of the fitted maximal effect. The method, boiled down: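 Reactions contain 5nM enzyme, 10uM Luciferin-H EGE (KM) and 50mM KPO4; compound preincubates 10 min at 37C, NADPH regeneration starts turnover for 60 min. Luminescence after detection reagent gives activity.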
Chain of Cytochrome P450 2C19 (Homo sapiens) (P33261 whole entry, looked up): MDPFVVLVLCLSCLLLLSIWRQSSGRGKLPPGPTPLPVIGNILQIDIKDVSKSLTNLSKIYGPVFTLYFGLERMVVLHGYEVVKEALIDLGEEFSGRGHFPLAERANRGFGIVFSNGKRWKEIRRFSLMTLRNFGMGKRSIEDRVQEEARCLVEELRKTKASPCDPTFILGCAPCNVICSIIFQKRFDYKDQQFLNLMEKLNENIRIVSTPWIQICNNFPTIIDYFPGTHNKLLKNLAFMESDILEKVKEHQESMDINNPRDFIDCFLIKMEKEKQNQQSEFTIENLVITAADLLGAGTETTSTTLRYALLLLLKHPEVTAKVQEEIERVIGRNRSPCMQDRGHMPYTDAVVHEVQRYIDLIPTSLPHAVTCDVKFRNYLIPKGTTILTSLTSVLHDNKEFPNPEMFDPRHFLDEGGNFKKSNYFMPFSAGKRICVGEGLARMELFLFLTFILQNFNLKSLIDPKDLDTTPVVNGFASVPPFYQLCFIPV

Assay [15] has as its target Rap guanine nucleotide exchange factor 3 (Homo sapiens) (UniProt O95398). Kind of assay: Confirmatory qHTS for agonist of cAMP-regulated guanine nucleotide exchange factor 3 (EPAC1) (AID 1645881). Further: nearly all actives have a fitted effect of over 75% in size. Further: potency means the concentration at half of the fitted maximal effect.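 On activation: EPAC1 catalysed release of BODIPY-GDP from Rap1B seen as fluorescence loss; 100% = effect of cAMP agonist control.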
Assay [16] addresses Rap guanine nucleotide exchange factor 4 (Homo sapiens) (UniProt Q8WZA2). Kind of assay: Confirmatory qHTS for agonist of cAMP-regulated guanine nucleotide exchange factor 4 (EPAC2) (AID 1645884).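 Further: nucleotide exchange releases bodipy-GDP from Rap1 and this lowers its fluorescence; on the % scale 0 is the no-effect control and ±100 the full control effect; nearly all actives have a fitted effect of over 65% in size.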
Assay [17] shares this target. Kind of assay: Confirmatory qHTS for antagonist of cAMP-regulated guanine nucleotide exchange factor 4 (EPAC2) (AID 1645885). Further: nearly all actives have a fitted effect of over 25% in size. Further: potency means the concentration at half of the fitted maximal effect. On activity change, negative = inhibition: on the % scale 0 is the no-effect control and ±100 the full control effect.
The test system of a further assay is CP286. Kind of assay: qHTS profiling for inhibitors of Plasmodium falciparum proliferation (AID 504749).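 Further: 0% = DMSO vehicle and full inhibition = artemisinin control; nearly all actives have a fitted effect of over 60% in size.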 The note with it: P. falciparum in erythrocytes, SYBR Green DNA, 72 h; series mostly up to 28.7 µM. The method, boiled down: (§1)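 SYBR Green fluorescence of parasite DNA, read after lysis and overnight dark incubation, measured growth over 72 h in erythrocyte culture at 0.3% parasitemia and 2.5% hematocrit. Data normalised to DMSO and 0.29 uM artemisinin, with plate-drift correction.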

The subject of the next assay is P94_40. The assay is described as above. The note with it: P. falciparum in erythrocytes, SYBR Green DNA, 72 h; series mostly up to 28.7 µM. In a few lines: as §1
A further assay deals with TAB113. Described as above. The note with it: P. falciparum in erythrocytes, SYBR Green DNA, 72 h; series mostly up to 28.7 µM. In a few lines: as §1

Chain of Pyruvate kinase (Leishmania mexicana) (Q27686 2-499 E452W): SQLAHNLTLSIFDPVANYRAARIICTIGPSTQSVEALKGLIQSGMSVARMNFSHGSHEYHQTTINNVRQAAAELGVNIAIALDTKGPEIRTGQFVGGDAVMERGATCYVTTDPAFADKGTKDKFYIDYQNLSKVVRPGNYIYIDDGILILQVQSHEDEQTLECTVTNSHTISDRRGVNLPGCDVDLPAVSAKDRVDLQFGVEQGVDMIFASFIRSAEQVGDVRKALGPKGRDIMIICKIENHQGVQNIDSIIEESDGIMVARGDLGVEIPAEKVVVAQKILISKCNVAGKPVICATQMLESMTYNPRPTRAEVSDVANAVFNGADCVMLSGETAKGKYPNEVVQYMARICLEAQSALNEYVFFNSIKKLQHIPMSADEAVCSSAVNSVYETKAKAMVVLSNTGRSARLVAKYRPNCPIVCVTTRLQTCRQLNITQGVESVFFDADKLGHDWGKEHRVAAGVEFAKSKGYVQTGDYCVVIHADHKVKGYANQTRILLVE
Chain of Rap guanine nucleotide exchange factor 4 (Homo sapiens) (Q8WZA2 whole entry, looked up): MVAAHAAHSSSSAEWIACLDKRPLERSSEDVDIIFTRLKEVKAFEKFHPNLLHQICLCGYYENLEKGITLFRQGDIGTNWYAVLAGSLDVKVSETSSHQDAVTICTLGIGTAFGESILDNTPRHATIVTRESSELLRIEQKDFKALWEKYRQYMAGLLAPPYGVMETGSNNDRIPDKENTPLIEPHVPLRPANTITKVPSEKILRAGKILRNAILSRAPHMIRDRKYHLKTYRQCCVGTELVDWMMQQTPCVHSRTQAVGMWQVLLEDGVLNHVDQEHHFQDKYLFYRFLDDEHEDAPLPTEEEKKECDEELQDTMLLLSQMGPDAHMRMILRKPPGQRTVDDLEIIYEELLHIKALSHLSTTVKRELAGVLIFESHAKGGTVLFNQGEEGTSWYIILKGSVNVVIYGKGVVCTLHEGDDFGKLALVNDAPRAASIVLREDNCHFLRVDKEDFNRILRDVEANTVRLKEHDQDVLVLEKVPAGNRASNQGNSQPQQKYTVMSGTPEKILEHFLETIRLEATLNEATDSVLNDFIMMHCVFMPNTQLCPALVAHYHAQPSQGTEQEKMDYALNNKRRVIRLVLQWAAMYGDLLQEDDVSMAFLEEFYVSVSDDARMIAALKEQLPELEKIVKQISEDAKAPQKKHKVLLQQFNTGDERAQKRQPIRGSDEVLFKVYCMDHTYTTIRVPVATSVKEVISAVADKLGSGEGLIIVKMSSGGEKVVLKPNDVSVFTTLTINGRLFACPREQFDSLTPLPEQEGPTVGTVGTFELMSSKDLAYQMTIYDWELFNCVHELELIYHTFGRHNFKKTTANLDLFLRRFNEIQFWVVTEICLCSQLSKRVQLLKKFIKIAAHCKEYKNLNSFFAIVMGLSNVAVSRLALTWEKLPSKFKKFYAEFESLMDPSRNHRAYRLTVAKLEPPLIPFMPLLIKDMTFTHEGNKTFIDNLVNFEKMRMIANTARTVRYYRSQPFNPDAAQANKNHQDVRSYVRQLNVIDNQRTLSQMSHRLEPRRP
Chain of Rap guanine nucleotide exchange factor 3 (Homo sapiens) (O95398 whole entry, looked up): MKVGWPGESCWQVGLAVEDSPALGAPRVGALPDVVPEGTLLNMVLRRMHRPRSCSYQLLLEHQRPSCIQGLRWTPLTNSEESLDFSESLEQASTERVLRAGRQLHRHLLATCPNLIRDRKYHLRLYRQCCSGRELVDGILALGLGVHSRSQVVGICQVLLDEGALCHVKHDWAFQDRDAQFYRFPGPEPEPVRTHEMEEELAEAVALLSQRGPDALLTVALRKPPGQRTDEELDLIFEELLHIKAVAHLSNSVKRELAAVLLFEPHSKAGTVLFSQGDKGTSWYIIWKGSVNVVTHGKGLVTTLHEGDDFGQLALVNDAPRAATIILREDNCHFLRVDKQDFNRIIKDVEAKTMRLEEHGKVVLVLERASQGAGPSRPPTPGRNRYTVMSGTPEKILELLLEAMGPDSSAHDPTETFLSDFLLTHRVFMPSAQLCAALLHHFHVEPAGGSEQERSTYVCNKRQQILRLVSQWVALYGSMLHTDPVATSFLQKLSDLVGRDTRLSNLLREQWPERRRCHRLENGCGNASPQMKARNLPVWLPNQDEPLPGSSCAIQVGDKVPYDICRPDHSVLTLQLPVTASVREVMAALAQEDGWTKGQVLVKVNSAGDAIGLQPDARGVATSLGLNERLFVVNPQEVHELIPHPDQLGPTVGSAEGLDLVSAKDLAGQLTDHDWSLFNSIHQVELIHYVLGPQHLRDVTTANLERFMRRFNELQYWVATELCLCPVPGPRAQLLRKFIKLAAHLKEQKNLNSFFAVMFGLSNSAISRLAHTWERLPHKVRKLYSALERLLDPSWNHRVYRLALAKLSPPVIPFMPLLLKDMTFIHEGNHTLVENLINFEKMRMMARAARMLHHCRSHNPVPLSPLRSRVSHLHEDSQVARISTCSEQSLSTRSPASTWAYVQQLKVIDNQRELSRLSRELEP
Chain of Alpha-galactosidase (Coffea arabica) (Q42656 whole entry, looked up): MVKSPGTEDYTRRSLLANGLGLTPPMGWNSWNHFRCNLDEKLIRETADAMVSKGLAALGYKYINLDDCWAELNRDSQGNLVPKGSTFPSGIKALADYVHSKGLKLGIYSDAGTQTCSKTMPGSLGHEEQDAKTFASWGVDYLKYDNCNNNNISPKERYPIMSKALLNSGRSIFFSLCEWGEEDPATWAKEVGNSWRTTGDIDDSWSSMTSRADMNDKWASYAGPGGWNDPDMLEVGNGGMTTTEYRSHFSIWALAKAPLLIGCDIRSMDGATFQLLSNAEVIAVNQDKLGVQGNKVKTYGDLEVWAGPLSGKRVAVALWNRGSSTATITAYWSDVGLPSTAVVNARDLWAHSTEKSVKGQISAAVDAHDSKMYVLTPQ
Chain of Alpha-galactosidase A (Homo sapiens) (P06280 whole entry, looked up): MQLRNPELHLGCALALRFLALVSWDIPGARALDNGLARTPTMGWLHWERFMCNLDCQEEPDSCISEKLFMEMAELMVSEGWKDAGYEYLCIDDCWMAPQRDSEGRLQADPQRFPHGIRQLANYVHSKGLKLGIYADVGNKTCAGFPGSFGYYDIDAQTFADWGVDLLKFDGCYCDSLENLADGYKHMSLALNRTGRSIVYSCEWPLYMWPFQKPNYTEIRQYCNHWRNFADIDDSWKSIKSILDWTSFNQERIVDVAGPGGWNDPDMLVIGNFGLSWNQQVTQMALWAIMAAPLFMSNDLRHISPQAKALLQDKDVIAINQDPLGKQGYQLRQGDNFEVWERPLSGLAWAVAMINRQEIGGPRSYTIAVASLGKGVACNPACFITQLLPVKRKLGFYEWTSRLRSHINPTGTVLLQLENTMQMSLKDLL

In the case of `Nc1nc(OC(c2ccc(-c3cccc(F)c3)cc2)C(F)(F)F)cc(-c2ccc(C[C@H](N)C(=O)O)cc2)n1` (stereo partly drawn), the Potency entry in [1] and in assay [2] was “inactive” in each case.
`C/C(=N\NC(=O)c1cccc(S(=O)(=O)N2CCOCC2)c1)c1cc(Cl)ccc1O`: the Potency in assay [1] was 1000 nM (active). Further, the Potency result in [2] was “inactive”.
In the same order, the values of `CC[C@H](NC(=O)[C@H](CS(=O)(=O)CC1CC1)N[C@@H](c1ccc(F)cc1)C(F)(F)F)C(=O)C(=O)NC1CC1` are “inactive” and “inactive”.
On to `Cc1cc2cc(Oc3ccnc(Nc4cccc(CS(=O)(=O)NCCN(C)C)c4)n3)ccc2[nH]1`, for which the Potency in assay [1] was 11200 nM (active).
For `CCCCNc1ncc2c(-c3ccc(CN4CCN(C)CC4)cc3)cn(C3CCC(O)CC3)c2n1` (stereo not drawn), the Potency in assay [1] is 3160 nM (active); in assay [2], “inactive and 25.1 µM (active)”.
With `N#C/C(=C\c1ccc(O)c(O)c1)C(N)=S`, the compound was called inactive in assay [3], in assay [5], in assay [6], in assay [7] and in assay [8]. The Potency entry in assay [4] is “inactive”.
Regarding `C=CCN1CCc2cccc3c2C1Cc1ccc(O)c(O)c1-3` (stereo not drawn), the call in assay [9] and in assay [11] was inactive. Further, the Potency entry in assay [10] was “inactive”.
For the compound `CCc1c(C(=O)OC)ncc2[nH]c3cc(OC)c(OC)cc3c12`, the result in assay [3], in [5], in assay [6], in assay [7], in [8] and in assay [11] was inactive. In addition, the Potency entry in assay [4], in [12] and in [13] was “inactive” in each case.
For the compound `CCCN1CCc2cc(O)cc3c2C1Cc1ccc(O)c(O)c1-3` (stereo not drawn), the Potency result in assay [10] and in assay [12] was “inactive” throughout. The Potency in assay [13] was 7080 nM (active).
On to `O=C(O)C1=CCCN(CCOC(c2ccc(C(F)(F)F)cc2)c2ccc(C(F)(F)F)cc2)C1`, for which the Potency entry in assay [2] is “inactive”.
As to `COc1ccc2c(c1O)-c1c(OC)c(OC)cc3c1[C@H](C2)N(C)CC3`, the Potency entry in assay [14] is “inactive”.
For the compound `CC(C)[C@@]1(NC(=O)[C@@H]2C[C@@H]3c4cccc5[nH]cc(c45)C[C@H]3N(C)C2)O[C@@]2(O)C3CCCN3C(=O)[C@H](Cc3ccccc3)N2C1=O` (stereo partly drawn), the outcome in assay [9] was inactive. Also, the Potency result in assay [10] and in assay [13] was “inactive” in each case.
`CCCN1CCc2cccc3c2C1Cc1ccc(O)c(O)c1-3` (stereo not drawn): the call in assay [9] and in [11] was inactive. For the same compound, the Potency entry in assay [10] and in assay [12] was “inactive” each time.
With `O=C1C=CC(=O)c2c(O)cccc21`, the Potency result in assay [15], in assay [16] and in assay [17] was “inactive” in each case.
Regarding `CC(=O)OC1CC2C(C)(C)C(=O)C=C[C@]2(C)C2CC[C@]3(C)C(=CC(=O)OC3c3ccoc3)[C@]12C` (stereo partly drawn), the Potency result in assay [15] and in [16] was “inactive” throughout.
`COc1cc2c(cc1-c1cc3cc4ccoc4cc3oc1=O)OCO2`: the Potency entry in assay [15] and in [16] was “inactive” in each case. Moreover, the Potency in assay [17] is 987 nM (active).
For `O=C(OC1CCN(CCCl)CC1)C(c1ccccc1)c1ccccc1`, the outcome in assay [3], in assay [5], in assay [6], in [7], in assay [8] and in [9] was inactive. Besides, the call in [11] was inactive. The Potency entry in [4], in [12], in assay [13] and in assay [15] was “inactive” throughout. For the same compound, the activation in [16] is 6.37% [at 17.1 µM, percent relative to cAMP agonist control] (inactive). Besides, in [17], the activity change, negative = inhibition was -6.11% [at 12.7 µM] (inactive).
For `C[C@]12CC[C@H](O)CC1=CCC1C2CC[C@]2(C)C(=O)CC[C@@H]12` (stereo partly drawn), the compound was classed as inactive in assay [9] and in assay [11]. The Potency entry (in assay [10]; in assay [12]; in the assay on CP286; in the assay on P94_40; in the assay with TAB113) was “inactive” in each case.
`CC1=NCCc2c1[nH]c1cc(O)ccc21`: the Potency result in [14] and in assay [17] was “inactive” throughout. Also, the Potency in assay [15] is 63 µM (active) and 28.1 µM (active) and 48.4 µM (active).
As for `N#Cc1cccc(NC(=O)N2CC[C@@]3(CCCN(C(=O)Oc4ccccc4)C3)C2)c1`, the Potency entry in assay [14] is “inactive”.
Turning to `C=CCc1ccc2c(c1)OCO2`, the Potency entry in assay [13] is “inactive”.
Regarding `O=C1c2ccccc2-c2cccc3cccc1c23`, the Potency entry in assay [15], in assay [16] and in [17] was “inactive” in each case.
Turning to `C[N+]1([O-])[C@@H]2CC(OC(=O)[C@@H](CO)c3ccccc3)C[C@@H]1[C@H]1O[C@H]12` (stereo partly drawn), the Potency result with CP286, in the assay with P94_40 and in the assay with TAB113 was “inactive” throughout.
On to `CCNC[C@H](O)c1cccc(O)c1`, for which the Potency entry with CP286, in the assay on P94_40 and with TAB113 was “inactive” in each case.
For `Cc1ccccc1-c1cncnc1NCCc1cnc[nH]1`, in [14], the Potency is 50.1 nM (active).
Take `CC(C)C[C@H]1C(=O)N2CCCC2[C@]2(O)O[C@](NC(=O)[C@@H]3C=C4c5cccc6[nH]c(Br)c(c56)C[C@H]4N(C)C3)(C(C)C)C(=O)N12` (stereo partly drawn): the Potency result in assay [12] is “inactive”.
Take `C[C@@]12CC[C@H]3[C@@H](CC[C@@H]4C[C@H]5S[C@H]5C[C@]43C)[C@H]1CC[C@H]2O`: the Potency in assay [14] is 63.1 nM (active). Besides, the Potency entry with CP286, with P94_40 and in the assay on TAB113 was “inactive” each time.
In the case of `CS(=N)(=O)CC[C@@H](N)C(=O)O` (stereo partly drawn), the call in assay [3], in [5], in assay [6], in [7] and in assay [8] was inactive. In [4], the Potency result was “inactive”.
On to `C[C@H](N)[C@@H](O)c1ccccc1`, for which the Potency result with CP286, with P94_40 and in the assay on TAB113 was “inactive” in each case.
For the compound `COc1ccc2c(c1OC)C(=O)O[C@H]2[C@H]1c2cc3c(cc2CCN1C)OCO3`, the result in assay [3], in assay [5], in [6], in assay [7] and in assay [8] was inactive. In assay [14], the Potency is 1.26 µM (active) and 79.4 nM (active). The Potency result in assay [4] was “inactive”.
